SMILES strings stand for the structures. Active and inactive are the calls of the source.

Experiment [1] concerns PRMT1 (protein arginine N-methyltransferase 1). The experiment in a line: small molecules binding arginine methyltransferase PRMT1 – biochemical, small-molecule microarray, 635 nm fluorescence, primary screen (AID 1088).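 Further: binding of Prmt1 protein to compounds spotted on small-molecule microarray slides.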 As to conditions: higher = more signal.
Experiment [2] is described as follows: growth effects on S. cerevisiae YJM789 – YJM789 clinical isolate, OD600, 24 h, basal, primary screen (AID 1089).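 Further: growth of clinical yeast isolate S. cerevisiae YJM 789 seeded 1000 cells per well; test concentration not given here.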 As to conditions: higher = more signal, called active from +8 up or from −8 down.
Experiment [3] can be described thus: S. pombe growth modifiers, basal conditions – strain 972, OD600, 24 h, no modulator, primary screen (AID 1090).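 Further: basal condition with compound alone and no growth modifier present; test concentration not given here.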 As to conditions: S. pombe 972 growth, higher = more signal, called active from +8 up or from −8 down.
A short description of experiment [4]: budding yeast growth modifiers under rapamycin – strain BY4716, OD600, 96 h, primary screen (AID 1091). Further: test concentration not given here. As to conditions: S. cerevisiae BY4716 + rapamycin, higher = more signal, called active from +8 up or from −8 down.
Experiment [5] deals with Torsin-1A-interacting protein 2 (Homo sapiens) (UniProt Q8NFQ8). The experiment is described as follows: small molecules binding lysate-expressed LULL1 – cell lysate, human LULL1 lysate, 635/667 nm fluorescence, primary screen (AID 1092).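 Further: probe is lysate of COS7 cells overexpressing human LULL1; score merges per-feature 667 nm fluorescence with signal-to-noise.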 As to conditions: small-molecule microarray, hLULL1 lysate binding, 635 nm fluorescence; higher = more signal.
Experiment [6] can be described thus: optical density change of DRC41 E. coli – strain DRC41, OD650, 24 h, E. coli filamentation project, primary screen (AID 1093).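 Further: MC1000 strain lacking acrAB efflux and sulA so SOS filamentation is blocked; test concentration not given here.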 As to conditions: E. coli DRC41 growth, higher = more signal, called active from +8 up or from −8 down.
Experiment [7] can be described thus: probe aLefty2 binding to arrayed compounds – biochemical, biotinylated probe, 635/667 nm fluorescence, primary screen (AID 1094).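 Further: score merges spot fluorescence near 667 nm with spot signal-to-noise ratio.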 As to conditions: small-molecule microarray, higher = more signal.
The test system of experiment [8] is Noggin (protein binding on small-molecule microarray). The experiment is described as follows: small molecules binding Noggin protein – biochemical, 635/667 nm fluorescence, primary screen (AID 1095).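 Further: score merges 667 nm feature fluorescence with signal to noise over triplicate slides.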 As to conditions: 635 nm fluorescence, higher = more signal.
The target of experiment [9] is Neurogenic locus notch homolog protein 3 (Homo sapiens) (UniProt Q9UM47). The experiment is described as follows: small molecules binding NOTCH3 protein – biochemical, 635/667 nm fluorescence, primary screen (AID 1096). As to conditions: small-molecule microarray, 635 nm fluorescence, higher = more signal.
Experiment [10] can be described thus: probe aEGFR binding to arrayed compounds – biochemical, biotinylated probe, 635/667 nm fluorescence, primary screen (AID 1097).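 Further: probe is a biotinylated anti-EGFR antibody binding compounds printed on slides; score combines fluorescence near 667 nm and signal to noise of each spot.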 As to conditions: small-molecule microarray, higher = more signal.
Experiment [11] deals with Plasmodium falciparum Sir2 (PF13_0152, Sir2A). The experiment is described as follows: Plasmodium falciparum Sir2A binding compounds – biochemical, small-molecule microarray, 635 nm fluorescence, primary screen (AID 1098).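 Further: score merges spot fluorescence intensity with its signal-to-noise ratio.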 As to conditions: fluorescence 635 nm, higher = more signal.
Experiment [12] is described as follows: probe aDKK1 binding to arrayed compounds – biochemical, biotinylated probe, 635/667 nm fluorescence, primary screen (AID 1099).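 Further: score merges 667nm spot fluorescence with signal to noise across triplicate slides; reference of the scale not given here.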 As to conditions: small-molecule microarray, higher = more signal.
Experiment [13] is described as follows: probe aCHRDL2 binding to arrayed compounds – biochemical, biotinylated probe, 635/667 nm fluorescence, primary screen (AID 1100). As to conditions: small-molecule microarray, higher = more signal.
A short description of experiment [14]: change in splice reporter luminescence, either direction, cell-based, HEK293, spliceosome inhibition project, primary screen (AID 1101).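 Further: HEK293 cells carrying a splicing-competent luciferase reporter gene; test concentration not given here.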 As to conditions: HEK293 splicing luciferase reporter, 24 h, higher = more signal, called active from +8 up or from −8 down. In general terms: Reporter assays use an easily measured gene product as a stand-in for the process of interest.

Experiment [15] deals with Fibroblast growth factor 10 (Homo sapiens) (UniProt O15520). The experiment in a line: compounds binding fibroblast growth factor 10 – biochemical, small-molecule microarray, 635 nm fluorescence, primary screen (AID 1102). As to conditions: FGF10 binding, fluorescence 635 nm, higher = more signal.
The subject of experiment [16] is glycogen synthase kinase-3 (GSK3A per assay name; protocol says GSK3B). The experiment is described as follows: compounds binding glycogen synthase kinase-3 – biochemical, small-molecule microarray, 635 nm fluorescence, GSK3A, primary screen (AID 1103). Further: the record names both GSK3A and GSK3B. As to conditions: fluorescence 635 nm, higher = more signal.
Experiment [17] concerns the target Epidermal growth factor receptor (Homo sapiens) (UniProt P00533). The experiment in a line: compounds binding epidermal growth factor receptor – biochemical, small-molecule microarray, 635 nm fluorescence, primary screen (AID 1104).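 Further: score merges 667 nm emission intensity with spot signal to noise over triplicate slides.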 As to conditions: EGFR binding, higher = more signal.
Experiment [18] addresses Follistatin-related protein 3 (Homo sapiens) (UniProt O95633). The experiment is described as follows: compounds binding follistatin-related protein 3 – biochemical, small-molecule microarray, 635 nm fluorescence, primary screen (AID 1105).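 Further: score merges emission near 667 nm and signal to noise per printed spot across three slides.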 As to conditions: FSTL3 binding, higher = more signal.
For experiment [19], the target named is Dickkopf-related protein 1 (Homo sapiens) (UniProt O94907). The experiment in a line: small molecules binding DKK1 protein – biochemical, small-molecule microarray, 635 nm fluorescence scan, primary screen (AID 1106).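 Further: score merges emission near 667 nm with signal to noise over three replicate slides.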 As to conditions: higher = more signal.
Experiment [20] deals with Inhibin beta A chain (activin A). The experiment in a line: small molecules binding activin A – biochemical, small-molecule microarray, 635 nm fluorescence scan, primary screen (AID 1107).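 Further: mouse activin A protein probed at 4.33 µg/mL on printed slides; score merges bound-protein fluorescence near 667 nm with spot signal-to-noise.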 As to conditions: INHBA, higher = more signal.

Sequence of Dickkopf-related protein 1 (Homo sapiens) (O94907 whole entry, looked up): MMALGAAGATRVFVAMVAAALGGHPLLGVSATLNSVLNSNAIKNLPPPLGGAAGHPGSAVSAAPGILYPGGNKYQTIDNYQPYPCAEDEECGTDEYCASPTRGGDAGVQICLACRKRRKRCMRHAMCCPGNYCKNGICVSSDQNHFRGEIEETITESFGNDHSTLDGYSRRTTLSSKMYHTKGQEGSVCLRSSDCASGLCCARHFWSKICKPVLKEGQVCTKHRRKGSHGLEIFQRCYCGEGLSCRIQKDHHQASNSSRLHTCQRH
Sequence of Fibroblast growth factor 10 (Homo sapiens) (O15520 whole entry, looked up): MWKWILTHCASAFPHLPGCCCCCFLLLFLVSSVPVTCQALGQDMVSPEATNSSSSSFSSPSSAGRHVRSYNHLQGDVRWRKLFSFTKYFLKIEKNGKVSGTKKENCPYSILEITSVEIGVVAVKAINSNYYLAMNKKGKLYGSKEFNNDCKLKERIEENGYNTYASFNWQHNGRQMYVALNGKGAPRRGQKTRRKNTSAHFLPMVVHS
Sequence of Neurogenic locus notch homolog protein 3 (Homo sapiens) (Q9UM47 whole entry, looked up): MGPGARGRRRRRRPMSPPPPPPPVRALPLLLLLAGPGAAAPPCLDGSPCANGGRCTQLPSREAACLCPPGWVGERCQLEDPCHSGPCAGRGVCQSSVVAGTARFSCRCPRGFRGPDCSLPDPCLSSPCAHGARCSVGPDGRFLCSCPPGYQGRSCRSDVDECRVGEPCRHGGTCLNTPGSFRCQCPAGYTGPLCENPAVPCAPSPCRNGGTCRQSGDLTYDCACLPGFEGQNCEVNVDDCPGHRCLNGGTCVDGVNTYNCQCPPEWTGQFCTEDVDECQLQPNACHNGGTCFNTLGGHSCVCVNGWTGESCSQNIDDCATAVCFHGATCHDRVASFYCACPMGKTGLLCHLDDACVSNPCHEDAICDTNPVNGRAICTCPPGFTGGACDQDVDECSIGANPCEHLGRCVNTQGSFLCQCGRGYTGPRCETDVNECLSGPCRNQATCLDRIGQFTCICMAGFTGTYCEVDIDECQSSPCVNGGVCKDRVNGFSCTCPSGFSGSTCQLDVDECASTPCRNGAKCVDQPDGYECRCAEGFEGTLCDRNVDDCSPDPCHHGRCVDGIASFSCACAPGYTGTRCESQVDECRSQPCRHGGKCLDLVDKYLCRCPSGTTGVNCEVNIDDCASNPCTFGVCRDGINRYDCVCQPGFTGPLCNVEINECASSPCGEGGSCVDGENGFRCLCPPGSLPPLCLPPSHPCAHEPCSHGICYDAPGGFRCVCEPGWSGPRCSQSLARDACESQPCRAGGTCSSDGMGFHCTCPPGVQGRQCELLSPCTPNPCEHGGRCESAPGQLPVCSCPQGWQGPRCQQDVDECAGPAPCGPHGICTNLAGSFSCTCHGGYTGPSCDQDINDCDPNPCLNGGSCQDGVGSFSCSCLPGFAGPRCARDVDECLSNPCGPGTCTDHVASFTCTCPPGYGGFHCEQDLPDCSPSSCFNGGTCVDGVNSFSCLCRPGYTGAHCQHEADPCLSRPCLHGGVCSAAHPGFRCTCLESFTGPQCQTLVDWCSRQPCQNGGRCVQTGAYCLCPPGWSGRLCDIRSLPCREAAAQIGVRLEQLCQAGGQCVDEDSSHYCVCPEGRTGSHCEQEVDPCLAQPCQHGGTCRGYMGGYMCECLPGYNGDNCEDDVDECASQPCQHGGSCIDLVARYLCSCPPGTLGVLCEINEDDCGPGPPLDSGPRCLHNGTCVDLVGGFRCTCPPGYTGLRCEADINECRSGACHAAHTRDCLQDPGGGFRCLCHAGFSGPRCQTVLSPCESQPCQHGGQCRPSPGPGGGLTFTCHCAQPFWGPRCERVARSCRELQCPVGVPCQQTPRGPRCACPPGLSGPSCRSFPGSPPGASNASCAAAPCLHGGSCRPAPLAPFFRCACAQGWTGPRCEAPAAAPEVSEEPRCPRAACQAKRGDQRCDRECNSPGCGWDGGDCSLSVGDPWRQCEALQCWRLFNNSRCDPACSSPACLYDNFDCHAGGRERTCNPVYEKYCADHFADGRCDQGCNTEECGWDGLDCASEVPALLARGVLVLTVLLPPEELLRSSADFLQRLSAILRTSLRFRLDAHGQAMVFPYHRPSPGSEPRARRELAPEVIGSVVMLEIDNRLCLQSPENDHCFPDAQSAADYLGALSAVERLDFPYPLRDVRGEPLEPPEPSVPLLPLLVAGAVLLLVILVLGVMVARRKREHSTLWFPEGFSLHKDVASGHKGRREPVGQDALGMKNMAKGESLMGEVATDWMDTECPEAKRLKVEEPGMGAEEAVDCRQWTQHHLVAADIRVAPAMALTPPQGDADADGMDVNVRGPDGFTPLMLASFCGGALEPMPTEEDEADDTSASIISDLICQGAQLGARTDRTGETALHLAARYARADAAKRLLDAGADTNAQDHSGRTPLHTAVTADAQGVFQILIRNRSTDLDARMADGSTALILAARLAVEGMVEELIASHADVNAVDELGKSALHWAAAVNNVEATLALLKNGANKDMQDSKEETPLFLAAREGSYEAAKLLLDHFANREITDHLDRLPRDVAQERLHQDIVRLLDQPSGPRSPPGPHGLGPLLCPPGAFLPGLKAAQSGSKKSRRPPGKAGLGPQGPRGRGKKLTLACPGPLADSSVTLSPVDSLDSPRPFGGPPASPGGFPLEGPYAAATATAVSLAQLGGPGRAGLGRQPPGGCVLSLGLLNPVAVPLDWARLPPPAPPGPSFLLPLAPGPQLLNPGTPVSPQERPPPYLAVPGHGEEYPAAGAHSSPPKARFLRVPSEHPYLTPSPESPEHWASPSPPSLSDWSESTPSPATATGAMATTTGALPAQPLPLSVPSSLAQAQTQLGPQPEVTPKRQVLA
Sequence of Epidermal growth factor receptor (Homo sapiens) (P00533 whole entry, looked up): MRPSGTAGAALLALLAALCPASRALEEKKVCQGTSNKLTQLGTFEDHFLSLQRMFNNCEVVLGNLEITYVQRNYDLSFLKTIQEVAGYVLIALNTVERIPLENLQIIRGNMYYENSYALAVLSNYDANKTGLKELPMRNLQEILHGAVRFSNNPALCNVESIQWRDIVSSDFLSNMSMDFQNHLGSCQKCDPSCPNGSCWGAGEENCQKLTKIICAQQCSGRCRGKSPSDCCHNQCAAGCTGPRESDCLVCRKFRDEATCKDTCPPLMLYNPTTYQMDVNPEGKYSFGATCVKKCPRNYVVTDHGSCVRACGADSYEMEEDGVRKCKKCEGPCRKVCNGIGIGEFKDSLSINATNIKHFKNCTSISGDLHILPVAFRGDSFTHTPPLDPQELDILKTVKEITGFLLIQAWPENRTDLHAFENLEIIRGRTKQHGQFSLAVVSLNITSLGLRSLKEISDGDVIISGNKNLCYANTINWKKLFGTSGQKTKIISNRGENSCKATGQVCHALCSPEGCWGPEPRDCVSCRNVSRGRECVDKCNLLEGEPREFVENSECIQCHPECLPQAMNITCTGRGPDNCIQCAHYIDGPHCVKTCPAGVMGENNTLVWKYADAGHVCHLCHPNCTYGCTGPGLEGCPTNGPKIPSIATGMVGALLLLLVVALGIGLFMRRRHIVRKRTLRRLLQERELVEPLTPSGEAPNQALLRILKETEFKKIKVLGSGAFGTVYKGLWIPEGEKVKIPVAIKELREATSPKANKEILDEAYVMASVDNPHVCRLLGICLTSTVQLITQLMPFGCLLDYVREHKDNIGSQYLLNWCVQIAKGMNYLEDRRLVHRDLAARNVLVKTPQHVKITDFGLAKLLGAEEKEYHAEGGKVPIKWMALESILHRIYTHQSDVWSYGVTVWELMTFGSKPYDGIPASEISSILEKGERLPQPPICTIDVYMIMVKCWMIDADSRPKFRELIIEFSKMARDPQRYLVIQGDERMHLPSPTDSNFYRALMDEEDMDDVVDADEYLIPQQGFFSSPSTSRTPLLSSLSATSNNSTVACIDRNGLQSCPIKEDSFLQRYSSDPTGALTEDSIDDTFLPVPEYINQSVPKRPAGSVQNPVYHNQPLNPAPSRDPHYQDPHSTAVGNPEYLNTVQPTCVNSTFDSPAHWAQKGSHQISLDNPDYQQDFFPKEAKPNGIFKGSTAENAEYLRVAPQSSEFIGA
Sequence of Follistatin-related protein 3 (Homo sapiens) (O95633 whole entry, looked up): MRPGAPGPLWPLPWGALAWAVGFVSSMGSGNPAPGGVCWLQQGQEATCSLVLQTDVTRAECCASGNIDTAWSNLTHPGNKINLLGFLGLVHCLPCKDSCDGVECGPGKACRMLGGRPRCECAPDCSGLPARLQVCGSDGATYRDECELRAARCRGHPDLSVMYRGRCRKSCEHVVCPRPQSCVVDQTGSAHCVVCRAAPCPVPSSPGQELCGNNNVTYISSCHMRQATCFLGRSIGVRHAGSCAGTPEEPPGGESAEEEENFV
Sequence of Torsin-1A-interacting protein 2 (Homo sapiens) (Q8NFQ8 whole entry, looked up): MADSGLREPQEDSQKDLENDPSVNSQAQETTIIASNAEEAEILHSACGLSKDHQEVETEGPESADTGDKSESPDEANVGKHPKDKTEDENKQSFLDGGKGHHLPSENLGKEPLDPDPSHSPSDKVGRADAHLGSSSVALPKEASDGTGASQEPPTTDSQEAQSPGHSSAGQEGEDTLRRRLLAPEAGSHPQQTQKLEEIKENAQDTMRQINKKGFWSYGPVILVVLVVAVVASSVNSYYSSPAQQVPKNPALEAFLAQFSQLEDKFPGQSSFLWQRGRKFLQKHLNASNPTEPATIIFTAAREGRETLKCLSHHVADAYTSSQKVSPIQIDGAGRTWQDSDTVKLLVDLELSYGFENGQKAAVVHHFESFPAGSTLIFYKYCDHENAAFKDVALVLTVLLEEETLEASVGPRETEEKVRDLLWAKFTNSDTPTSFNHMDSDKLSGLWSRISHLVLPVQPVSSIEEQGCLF

In the case of `O=C1NC(=O)C2C1C=CC(C(O)c1ccco1)N2Nc1ccc(Cl)cc1Cl` (stereo not given), the composite z-score in [1] is 0.232; in experiment [5], 1.72; in [7], -0.103; in experiment [8], 0.223; in [9], 0.417; in [10], -0.0362. The composite z-score in experiment [11] is 0.029; in [12] it was 0.549; in experiment [13], 0.609; in experiment [15], -0.0176; in experiment [16], 0.109; in [17], -0.301. The composite z-score in [18] is 0.799; in experiment [19], -0.0083; in experiment [20], 1.39. Moreover, the z-score is -25.2 (active) in experiment [2]; -1.67 (inactive) in [3]; -0.647 (inactive) in [4]; -1.49 (inactive) in experiment [6]; 0.545 (inactive) in experiment [14].

For the compound `COC(=O)[C@@]1(Cc2ccc(OC)cc2)[C@H]2c3cc(C(=O)N4CCCC4)n(CCO)c3C[C@H]2CN1C(=O)c1ccccc1`, the composite z-score in experiment [1] is 0.738; in experiment [5] it was 4.02; in experiment [7], 0.159; in experiment [8] it was -0.0367; in [9], 0.552; in [10] it was 0.212. In addition, the composite z-score worked out at 0.333 in [11]; 0.798 in [12]; 0.888 in experiment [13]; 0.717 in experiment [15]; 0.483 in [16]; 0.0327 in experiment [17]. Further, the composite z-score in [18] was 0.155; in experiment [19] it was -0.418; in [20], 0.45. For the same compound, the z-score in experiment [2] is 0.663 (inactive); in experiment [3], 0.544 (inactive); in experiment [4] it was -0.289 (inactive); in experiment [6] it was -1.41 (inactive); in experiment [14] it was -1.14 (inactive).

With `CN(C)CCCCCCNC(=O)[C@@H]1C[C@@H]2C(=O)N3CCC[C@H]3C(=O)N2[C@@H]1c1cccc(OCCO)c1`, the composite z-score in experiment [1] was 1.54; in experiment [5] it was 1.66; in [7] it was -0.0664; in experiment [8], 1.54; in [9], 1.06; in [10] it was 0.193. Besides, the composite z-score is 1.35 in experiment [11]; -0.0718 in experiment [12]; 0.481 in [13]; 0.92 in experiment [15]; 1.33 in [16]; 1.11 in experiment [17]. Besides, the composite z-score is 1.49 in experiment [18], 1.81 in experiment [19] and 0.749 in [20]. Moreover, the z-score in experiment [2] is 0.108 (inactive); in [3], -0.177 (inactive); in [4] it was 1.04 (inactive); in experiment [6] it was -0.395 (inactive); in [14], 0.134 (inactive).

For the compound `COc1ccc(CCNC(=O)[C@@]2(Sc3ccc(C)cc3)CC(=O)N(Cc3ccccc3C(F)(F)F)[C@@H]2c2ccc(CO)cc2I)cc1`, the composite z-score in [1] was 1; in experiment [5], 1.97; in [7], -0.0668; in experiment [8], -1.46; in [9], -1.03; in experiment [10], -0.264. Moreover, the composite z-score was 1.09 in [11]; -0.0552 in [12]; 1.08 in experiment [13]; -1.06 in [15]; -0.404 in experiment [16]; -1.24 in experiment [17]. Moreover, the composite z-score in experiment [18] was -1.64; in experiment [19], -1.14; in experiment [20], 0.67. Moreover, the z-score was -1.65 (inactive) in experiment [2]; -4.64 (inactive) in experiment [3]; 1.22 (inactive) in [4]; 0.404 (inactive) in [6]; -1.14 (inactive) in [14].

For the compound `CC[C@@H]1C=C(C(=O)O)[C@H](c2ccc(C#N)cc2)N1S(=O)(=O)c1ccc(C)cc1`, the composite z-score was 0.799 in experiment [1]; 3.47 in experiment [5]; 0.283 in experiment [7]; -0.911 in [8]; 0.314 in experiment [9]; 0.122 in experiment [10]. In addition, the composite z-score in experiment [11] was 1.1; in [12] it was 0.313; in experiment [13], 0.863; in experiment [15] it was 0.396; in experiment [16] it was 0.39; in experiment [17] it was -0.967. Further, the composite z-score in [18] was -0.406; in experiment [19], -1.22; in experiment [20], 0.264. The z-score in [2] was -0.407 (inactive); in experiment [3] it was -0.185 (inactive); in experiment [4] it was -0.104 (inactive); in [6], 0.405 (inactive); in experiment [14], 0.552 (inactive).
